The campaign covered roughly 2,100 compounds. About 670 (32%) were called active. Not shown: some 50% with an inconclusive outcome. Some of the results follow. Values without a mark were called inactive. Calls come from the whole dose curve; as a rule, active = well fitted inhibition curve with a large enough effect; inconclusive = small, poorly fitted or top-dose-only effect; inactive = no such curve, though single readings can be large or run the other way.
% is set by controls: 0 for no effect and ±100 for the full control effect; potency is the fitted concentration of half-maximal effect.

The experiment can be described thus: CMV-Luciferase Counterscreen for Inhibitors of ATXN expression. Note: nearly all actives have a fitted effect of over 55% in size. Conditions: HEK-293 CMV-luciferase reporter, luminescence, 24 h; series mostly up to 57.5 µM.
Consider `OC1(c2ccc(Br)cc2)CCNCC1`, for which the activity change, negative = inhibition was 0.489% [at 11.4 µM].

As for `CCn1c2ccccc2c2cc(NC(=O)COC(=O)Cc3cn4ccsc4n3)ccc21`, the activity change, negative = inhibition is 33.4% [at 11.4 µM].

Take `CCCN(CCC)S(=O)(=O)c1ccc(C(=O)Nc2nnc(-c3cc(OC)cc(OC)c3)o2)cc1`: the Potency is 0.794 µM (active).

Turning to `COc1cc(OC)cc(-c2cc3nc(C)c(CCC(=O)NCc4ccccc4)c(C)n3n2)c1`, the Potency was 11.2 µM (active).

In the case of `CCCC(=O)Nc1c(C(=O)OCC)[nH]c2ccccc12`, the activity change, negative = inhibition is -4.94% [at 11.4 µM].

Take `Cc1cc(=O)[nH]c(N=N/C(=N/Nc2ccccc2C)c2ccccc2)n1`: the Potency is 1.58 µM (active).

Regarding `O=C(NC(=S)NCc1nc2ccccc2[nH]1)c1ccc(F)cc1`, the activity change, negative = inhibition was 290% [at 11.4 µM].

In the case of `COc1ccc(O)c(/C=N/NC(=O)c2ccc(CSc3nc(C)cc(C)n3)cc2)c1`, the Potency is 2.82 µM (active).

For the molecule `COCCNc1nc(-c2cc(C)n(CCc3ccc(OC)cc3)c2C)cs1`, the Potency result was “inactive”.

For the molecule `COc1cccc(NC(=O)CSc2nc3ncc(Br)cc3[nH]2)c1`, the activity change, negative = inhibition was 193% [at 11.4 µM].

Turning to `CC(=O)NC(c1cccs1)c1cc([N+](=O)[O-])c2cccnc2c1O` (configuration not stated), the Potency is 10 µM (active).

As to `CCOC(=O)c1ccc(/C=C2/C=C(c3ccccc3)N(c3ccc(Cl)c(C(=O)O)c3)C2=O)cc1`, the Potency is 12.6 µM (active).

Regarding `N#Cc1nc(COc2ccc(-c3ccccc3)cc2)oc1NCc1cccnc1`, the Potency is 3.55 µM (active).

Consider `Cc1ccc(/C=C2\SC(=S)N(CCCC(=O)Nc3cc(C)on3)C2=O)cc1`, for which the Potency is 3.55 µM (active).

On to `CCc1ccc(CNC(=O)c2cc3c(C)nc4ccccc4c3o2)cc1`, for which the Potency is 10 µM (active).

Take `C/C(=N\Nc1cc(N2CCOCC2)nc(C)n1)c1cccc([N+](=O)[O-])c1`: the activity change, negative = inhibition is -9.23% [at 11.4 µM].

As to `COC(/C(=N/O)c1ccc(Cl)cc1)c1ccccc1` (configuration not stated), the Potency result is “inactive”.

`Cn1c(CCc2nc3ccccc3[nH]2)nnc1SCC#N`: the Potency entry is “inactive”.

Consider `Cc1cc2nc(-c3nnnn3Cc3ccccc3)c(=O)[nH]c2cc1C`, for which the activity change, negative = inhibition is -9.85% [at 11.4 µM].

Take `CN(C)c1ccc(C(=O)N/N=C/c2cc(Br)cc(Br)c2O)cc1`: the Potency is 3.16 µM (active).

Regarding `CCCCOc1ccc(C(=O)NNC(=O)c2cnccn2)cc1OC`, the Potency is 10 µM (active).

Take `CCN(CC)c1ccc(/C=C/c2cccc[n+]2C)c(OC)c1`: the Potency was 2 µM (active).

(Values after PubChem BioAssay AID1745847 (National Center for Advancing Translational Sciences (NCATS), 2022).)
